Test systems include NCI-H23 lung; NCI-H226 lung; NCI-H322M lung; HOP-62 NSCLC; NCI-H460 lung; HOP-92 NSCLC; 786-0 renal; COLO 205 colon; DU-145 prostate; K-562 leukemia; MALME-3M melanoma; MDA-MB-231 breast; SF-268 CNS; SF-539 CNS; M14 melanoma; RXF 393 renal; SF-295 CNS; A549/ATCC NSCLC; UACC-257 melanoma.
What all share (test): NCI-60 one-dose screen, 48 h (100 = growth as untreated, 0 = no growth, -100 = all killed)
Settings in all cases: 10 µM unless noted

The structures appear in SMILES notation. Compounds without any hit were thinned out: in the full panel of roughly 83,000, 20% have a hit.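 Treatment: one concentration, 48 hours, 96-well format. Scoring: percent growth, with anything below 10 considered active.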 Unmarked numbers belong to inactive results. Calls of active or inactive are those of the source.

Turning to `COc1cc2ccc(C(C)=O)cc2cc1OC`, the growth in the assay on NCI-H23 lung is 99.5%; in the assay on NCI-H226 lung it was 81.4%; with NCI-H322M lung it was 104%; with HOP-62 NSCLC, 81.8%; with NCI-H460 lung, 100%; with HOP-92 NSCLC, 86%. Also, the growth in the assay with 786-0 renal is 107%; in the assay on COLO 205 colon it was 97.1%; in the assay on DU-145 prostate, 111%; in the assay on K-562 leukemia it was 118%; in the assay on MALME-3M melanoma it was 107%; in the assay on MDA-MB-231 breast, 109%. For the same compound, the growth is 101% in the assay on SF-268 CNS, 95.6% with SF-539 CNS and 110% with M14 melanoma.

`N#Cc1ccc(-c2ccc(-c3cccs3)o2)cc1F`: the growth is 76.9% with NCI-H23 lung; 81.8% in the assay on NCI-H226 lung; 83.3% in the assay with NCI-H322M lung; 35.7% in the assay with HOP-62 NSCLC; 88.1% in the assay with NCI-H460 lung; 50.5% with HOP-92 NSCLC. The growth in the assay on 786-0 renal was 67.2%; in the assay with COLO 205 colon it was 86.2%; in the assay on DU-145 prostate, 88.1%; in the assay on K-562 leukemia, 83.7%; with MALME-3M melanoma, 86.6%; in the assay with MDA-MB-231 breast, 82.2%. The growth in the assay with RXF 393 renal is 77.2%; in the assay on SF-268 CNS, 70.7%; in the assay on SF-295 CNS it was 75.5%; in the assay with SF-539 CNS, 78.1%; with M14 melanoma it was 87.7%.

As for `N=C(N)c1ccc(-c2ccc(-c3cccs3)s2)cc1F`, the growth with NCI-H23 lung is -62.8% (active); in the assay with NCI-H226 lung, -65.6% (active); in the assay on NCI-H322M lung, -92.4% (active); with HOP-62 NSCLC it was -96.2% (active); with NCI-H460 lung it was -57.4% (active); in the assay with HOP-92 NSCLC, -62% (active). Also, the growth in the assay with 786-0 renal was -86% (active); with COLO 205 colon, -87.1% (active); with DU-145 prostate it was -77.4% (active); with K-562 leukemia it was -6.25% (active); in the assay with MALME-3M melanoma it was -73.4% (active); with MDA-MB-231 breast it was -74.1% (active). In addition, the growth with RXF 393 renal is -92.6% (active); in the assay with SF-268 CNS, -77.1% (active); with SF-295 CNS it was -71.2% (active); in the assay with SF-539 CNS, -93.9% (active); with M14 melanoma it was -78.3% (active).

On to `COc1ccc(/C=N/NC(N)=S)c(OC)n1`, for which the growth was 108% in the assay with NCI-H23 lung; 85.7% with NCI-H226 lung; 104% with NCI-H322M lung; 116% in the assay on HOP-62 NSCLC; 106% in the assay with NCI-H460 lung; 113% in the assay with HOP-92 NSCLC. The growth is 104% in the assay with 786-0 renal; 111% in the assay on COLO 205 colon; 113% with DU-145 prostate; 89.5% in the assay on K-562 leukemia; 103% in the assay with MALME-3M melanoma; 110% in the assay on MDA-MB-231 breast. The growth is 94.4% in the assay on RXF 393 renal; 109% with SF-268 CNS; 106% in the assay on SF-295 CNS; 100% with SF-539 CNS; 104% in the assay with M14 melanoma.

For `CCS(=O)(=O)Nc1cccc(Nc2c3cccc(C)c3nc3c(C)cccc23)c1OC`, the growth is 11.1% in the assay with NCI-H23 lung; -6.89% (active) with NCI-H226 lung; 49.1% in the assay on NCI-H322M lung; 8.84% (active) with HOP-62 NSCLC; 3.23% (active) in the assay on NCI-H460 lung; -11.8% (active) with HOP-92 NSCLC. In addition, the growth in the assay with 786-0 renal is -42.1% (active); in the assay on COLO 205 colon, 27.1%; in the assay with DU-145 prostate it was 2.74% (active); in the assay with K-562 leukemia it was 8.19% (active); in the assay on MALME-3M melanoma, 21.5%; in the assay with MDA-MB-231 breast it was 59.9%. Further, the growth with RXF 393 renal was 34.6%; in the assay with SF-268 CNS, 20.4%; in the assay on SF-295 CNS it was -7.84% (active); in the assay on SF-539 CNS, -41.3% (active); with M14 melanoma, 17.2%.

On to `COC(=O)[C@@H](Cc1c[nH]c2ccccc12)NC(=O)/C=C/c1ccccc1`, for which the growth in the assay with NCI-H23 lung was 39.4%; with NCI-H226 lung, 60.2%; with NCI-H322M lung it was 33.8%; in the assay on HOP-62 NSCLC, 19%; with NCI-H460 lung it was 9.94% (active); with HOP-92 NSCLC, 54.6%. Moreover, the growth in the assay on 786-0 renal was 28.8%; in the assay on COLO 205 colon, 97.3%; in the assay on DU-145 prostate it was 12%; in the assay with K-562 leukemia, 15.9%; in the assay with MALME-3M melanoma, 35.1%; in the assay with MDA-MB-231 breast, 37.7%. The growth in the assay with RXF 393 renal is -25.6% (active); with SF-268 CNS it was 42.9%; with SF-295 CNS it was -1.2% (active); in the assay with SF-539 CNS, -66.8% (active); with M14 melanoma, -37.5% (active).

Turning to `O=C(N/N=C/c1ccc([N+](=O)[O-])o1)c1ccc(O)cc1`, the growth in the assay on NCI-H23 lung was 41.5%; in the assay on NCI-H226 lung, 89.7%; in the assay on NCI-H322M lung, 65.6%; in the assay on HOP-62 NSCLC, 30.3%; in the assay with NCI-H460 lung, 18.8%; with HOP-92 NSCLC it was 103%. Besides, the growth in the assay on A549/ATCC NSCLC is 36.9%; with 786-0 renal it was 63.4%; with MALME-3M melanoma it was -34.9% (active); in the assay on MDA-MB-231 breast, 57.9%; in the assay on RXF 393 renal it was 82.5%; with SF-268 CNS, 12.6%. Moreover, the growth in the assay with SF-295 CNS is 49.8%; in the assay with SF-539 CNS, 8.11% (active); in the assay on UACC-257 melanoma it was 17.1%; with M14 melanoma, 4.75% (active).

For the compound `CCCCCCCCCCCCCC`, the growth was 92.5% with NCI-H23 lung; 106% with NCI-H226 lung; 105% in the assay with NCI-H322M lung; 98.2% in the assay on HOP-62 NSCLC; 108% in the assay on NCI-H460 lung; 91.3% with HOP-92 NSCLC. Also, the growth in the assay with 786-0 renal was 99.4%; in the assay on COLO 205 colon it was 108%; in the assay with DU-145 prostate, 135%; with K-562 leukemia, 113%; in the assay on MALME-3M melanoma, 113%; in the assay on RXF 393 renal, 112%. For the same compound, the growth is 120% in the assay on SF-268 CNS, 99.2% in the assay with SF-295 CNS, 109% with SF-539 CNS and 115% in the assay on M14 melanoma.

In the case of `Cc1nn(-c2ccccc2)c2nc3c(nc12)C1=NCCN1C(c1ccc(Cl)cc1)N3` (centres undefined), the growth in the assay on NCI-H23 lung was 92.8%; in the assay on NCI-H226 lung, 86.2%; with NCI-H322M lung, 77.4%; in the assay on HOP-62 NSCLC, 87.7%; in the assay with NCI-H460 lung, 82.9%; with HOP-92 NSCLC it was 30.2%. Moreover, the growth in the assay with A549/ATCC NSCLC was 88.9%; with 786-0 renal it was 76.6%; in the assay with COLO 205 colon it was -82.9% (active); in the assay with DU-145 prostate, 89.9%; in the assay on K-562 leukemia, 5.26% (active); in the assay on MALME-3M melanoma, 7.76% (active). For the same compound, the growth with MDA-MB-231 breast was 66.8%; in the assay with RXF 393 renal it was 70%; in the assay on SF-268 CNS it was 84.9%; in the assay with SF-295 CNS, 94.6%; in the assay with SF-539 CNS, 95.1%.

For the origin of these results see PubChem BioAssay (NCI).
